Gli-Sufu antag: Gli-Sufu pathway antagonists, primary screen, luciferase luminescence, Sufu-KO-LIGHT cells, uHTS | Sufu-KO-LIGHT fibroblasts, Gli luciferase reporter luminescence | 340,000 tested, 0.74% active | inhibition, % at 5 µM;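 active = inhibition above about 55%, limit read from the data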;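 note: 0% = DMSO-treated cells and 100% = wells with medium but no cells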
Shn3 3UTR inh: reduction of Shn3 3'UTR firefly luciferase signal, primary screen, Schnurri-3 inhibitor project, cell-based, Clone20 osteoblasts, set 2; Clone20 osteoblast Shn3 3'UTR firefly luciferase, 24 h; inhibition, % at 12.5 µM; 360,000 tested, 0.52% active;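 active = mean inhibition of at least 75% with every replicate also reaching 75%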;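 note: 0% = median of neutral control wells and 100% = pilot-screen positive control compound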
TRPM1 prom inh: inhibitors of MITF-dependent TRPM1 promoter reporter, primary screen, cell-based, SK-MEL-5, single point, luciferase | AID 488899, 2010 | 330,000 tested, 0.83% active | inhibition, % at 12.5 µM | SK-MEL-5 TRPM1 promoter luciferase, 24 h;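 active = mean inhibition across replicates of 60% or more, whatever share of single replicates reaches that level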
Jurkat NFkB inh: inhibitors of induced NF-kB luciferase reporter, primary screen, TCR NF-kB activation inhibitor project, cell-based, luminescence, uHTS; 330,000 tested, 0.53% active; inhibition, % at 4 µM; Jurkat, PMA/ionomycin-induced NF-kB luciferase reporter; in the data active = inhibition above about 50%
697 NFkB inh: inhibitors of PMA/ionomycin-induced NF-kB reporter, 697 cells, primary screen, B-cell NF-kB inhibitor project, cell-based, luminescence, uHTS. AID 435022, 2010. inhibition, % at 4 µM. 330,000 tested, 0.33% active. 697 B-cell NF-kB luciferase reporter, 16 h; in the data active = inhibition above about 35%
EBV LMP1 NFkB: EBV LMP1-driven NF-kappaB luciferase reporter inhibitors, primary screen, cell-based, luminescence, single point. LMP1-induced NF-kappaB luciferase reporter cells. inhibition, % at 12.5 µM. 350,000 tested, 0.69% active. AID 504558, 2011; in the data active = inhibition above about 41%;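 note: 0% = neutral control wells and 100% = reference inhibitor control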
Jurkat NFkB conf: PMA/ionomycin-induced NF-kB reporter inhibitors, Jurkat retest, confirmation, T-cell NF-kB inhibitor project, cell-based, luminescence, single concentration. Jurkat NF-kB luciferase, 16 h. inhibition, % at 4 µM. 2,700 tested, 27% active. shares compounds with Jurkat NFkB inh;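 active = inhibition reaching about 45% at 4 µM in either replicate, limit read from the data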;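 note: plate controls were PMA/ionomycin stimulated DMSO wells for no effect and unstimulated DMSO wells for full effect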
697 NFkB conf: PMA/ionomycin-induced NF-kB reporter inhibitors, 697 retest, confirmation, B-cell NF-kB inhibitor project, cell-based, luminescence, single concentration; 697 B-cell NF-kB luciferase, 16 h; inhibition, % at 4 µM; 2,000 tested, 35% active; shares compounds with 697 NFkB inh; in the data active = inhibition mostly above about 28%, no sharp cut-off; inactive = mostly below about 22%
Gli antag conf: Gli-SUFU pathway antagonists, confirmation, single concentration, luciferase luminescence, Sufu-KO-LIGHT cells. shares compounds with Gli-Sufu antag. Gli luciferase reporter. inhibition, % at 5 µM. 2,500 tested, 40% active. AID 602428, 2012;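 active = mean inhibition at 5 µM reaching about 45%, limit read from the data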;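 note: plate controls were DMSO-treated cells for no effect and wells lacking cells for full effect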
Gli cytotox: cytotoxicity in Sufu-KO-LIGHT cells, confirmation, cytotoxicity control for Gli-SUFU antagonist project, cell-based, ATP luminescence, single concentration. shares compounds with Gli-Sufu antag. cytotoxicity, % at 5 µM. 2,500 tested, 32% active;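 active = mean cytotoxicity at 5 µM above about 25%, limit read from the data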;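 note: cells exposed to compound overnight for roughly 16 to 18 hours; plate controls were DMSO wells with cells for no effect and medium without cells for full effect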
Wnt3a counter: Wnt3a reporter signal inhibition, confirmation, counter-screen for Gli-SUFU antagonist project, Wnt-LIGHT cells, luminescence, single concentration. shares compounds with Gli-Sufu antag. Wnt3a-driven luciferase reporter. inhibition, % at 6.25 µM. 2,500 tested, 20% active. AID 651995, 2013;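 active = mean inhibition above about 25%, limit read from the data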
* hit, by the source's call; i = inactive; ? = inconclusive; · = no result given. Compounds with a hit are over-represented: about 2.3% of the library has one in this group of screens.

SMILES	Gli-Sufu antag	Shn3 3UTR inh	TRPM1 prom inh	Jurkat NFkB inh	697 NFkB inh	EBV LMP1 NFkB	697 NFkB conf	others
CCN(CC)c1ccc(C(=O)Nc2cccc(F)c2)cc1	16	-22	-26	-221	-293	-50	-294	Jurkat NFkB conf=-144
COc1cc(CCC(=O)Nc2ccc(C)c(S(=O)(=O)N3CCCCCC3)c2)cc(OC)c1OC	51	44	26	16	-18	28	·	Gli antag conf=30;Gli cytotox=4;Wnt3a counter=-8
O=C(Nc1ncccc1O)c1ccc2c(c1)OCCO2	-40	-134	-21	-60	-290	32	-185
C/C(N)=C(/C#N)C(=O)CSc1nnc(-c2ccc3c(c2)OCO3)o1	-90	7	20	-158	-392	16	-291	Jurkat NFkB conf=-97
CC(=O)Nc1ccc(S(=O)(=O)N2c3ccccc3C(C)=CC2(C)C)cc1	57*	-16	35	62*	-25	14	·	Jurkat NFkB conf=53*;Gli antag conf=52*;Gli cytotox=54*;Wnt3a counter=23
CCCCOc1ccccc1NC(=O)Cn1c(-c2nonc2N)nc2ccccc21	31	27	51	59*	35*	-11	-56	Jurkat NFkB conf=30
COc1ccc(-c2noc(CSc3nc4sc(C)c(C)c4c(=O)n3-c3ccccc3)n2)cc1	8	6	9	-3	1	-7	·
COc1ccc(S(=O)(=O)Cc2ccc(C(=O)N3CCN(c4ccc(Cl)cc4)CC3)o2)cc1	52	16	9	16	-8	11	·	Gli antag conf=18;Gli cytotox=11;Wnt3a counter=-29
CC1CCCN(c2ccc([N+](=O)[O-])cc2C(=O)c2ccccc2)C1 (stereo not drawn)	44	31	30	51*	35*	4	30*	Jurkat NFkB conf=40
N#CCCCC#Cc1ccc2c(c1)COc1c3ccccc3nn1-2	-60	-14	10	-193	-442	-5	-381	Jurkat NFkB conf=-55
O=c1[nH]c(=O)n([C@H]2C[C@H](O)[C@@H](CO)O2)cc1C(F)(F)F	42	30	13	46	48*	46*	58*
O=C(Nc1ccc(-c2nc3cccnc3s2)cc1)c1cccnc1Cl	-141	-116	-46	-166	-237	-24	·	Jurkat NFkB conf=-96
CCOC(=O)C1CCCN(S(=O)(=O)c2ccc(S(=O)(=O)N(CC)CC)cc2)C1 (stereo not drawn)	78*	85	28	60*	43*	-22	52*	Jurkat NFkB conf=62*;Gli antag conf=74*;Gli cytotox=32*;Wnt3a counter=9
COc1ccccc1N=C(C)C1=C(O)CC(c2ccccc2)CC1=O (stereo not drawn)	56*	78	11	69*	9	15	·	Jurkat NFkB conf=42;Gli antag conf=54*;Gli cytotox=63*;Wnt3a counter=-35
Cc1cc(NC2CCCC2)n2ncc(-c3ccccc3)c2n1	-26	-1	-24	-112	i	9	i
CCn1c(C)[n+](Cc2ccccc2)c2ccc(C(=O)OC)cc21	6	-11	0	7	18	-15	·
Cc1ccc(N=Nc2cc(C)ccc2N)cc1	-128	-8	3	-98	-326	-59	-157
COc1cccc(C2CC(=O)Nc3cc4c(cc32)CCC4)c1 (stereo not drawn)	25	55	25	61*	-56	4	·	Jurkat NFkB conf=51*
Nc1cccc2c1C(=O)N(CCOc1ccccc1F)C2=O	9	-31	-12	-183	-319	-12	-360	Jurkat NFkB conf=-120
COc1ccc(NS(=O)(=O)c2cccc(NC(=O)c3ccc(Cl)nc3)c2)cc1	69*	80	17	72*	64*	10	54*	Jurkat NFkB conf=67*;Gli antag conf=68*;Gli cytotox=41*;Wnt3a counter=16
COc1ccccc1N1CCN(c2ccc3ccccc3n2)CC1	-52	-66	-113	-157	-311	-29	-258	Jurkat NFkB conf=-99
COc1cc2c(c(OC)c1OC)-c1ccc(NC(=O)c3ccccc3)c(=O)cc1[C@@H](NC(C)=O)CC2	-20	-2	3	50	9	-1	·	Jurkat NFkB conf=5
OCCCNc1cc(-c2ccnc(Nc3cccc(Cl)c3)n2)ccn1	75*	90*	?	99*	85*	89*	91*	Jurkat NFkB conf=100*
OCCC1CN(Cc2ccccc2O)CCN1CCCc1ccccc1 (stereo not drawn)	54	64	13	1	5	-15	·	Gli antag conf=30;Gli cytotox=-1;Wnt3a counter=-43
O=C(NC(Cc1ccccc1)C(=O)O)NC12CC3CC(CC(C3)C1)C2 (stereo not drawn)	·	1	-6	0	14	6	·
SMILES	Gli-Sufu antag	Shn3 3UTR inh	TRPM1 prom inh	Jurkat NFkB inh	697 NFkB inh	EBV LMP1 NFkB	697 NFkB conf	others
O=C(CCCc1ccccc1)c1ccccc1	-82	-55	·	-176	-96	-8	·	Jurkat NFkB conf=-101
COc1cccc(C(=O)Cn2c(=N)n(C)c3ccccc32)c1	-111	7	-4	-98	-304	10	-273
Cc1ccc(OCCN2CCN(c3ncnc4sc(C)c(C)c34)CC2)cc1	73*	84	38	67*	43*	10	56*	Jurkat NFkB conf=66*;Gli antag conf=73*;Gli cytotox=31*;Wnt3a counter=15
COc1ccc(C(=O)N2CCN(c3ccc([N+](=O)[O-])c(NCCc4ccc(OC)c(OC)c4)c3)CC2)cc1	79*	75	79*	73*	15	33	·	Jurkat NFkB conf=75*;Gli antag conf=76*;Gli cytotox=32*;Wnt3a counter=-17
COCC(=O)N1CCC(Oc2ccc(C(=O)NCCCn3cccn3)cc2)CC1	53	3	0	-13	2	13	·	Gli antag conf=21;Gli cytotox=7;Wnt3a counter=5
CC(C)OC(=O)CSc1nc2ncc(Cl)cc2[nH]1	20	-9	-6	3	6	-6	·
Cc1ccccc1OCC(=O)Nc1nnc(-c2ccncc2)s1	4	16	8	-9	7	2	·
c1ccc(-c2ccc(-c3nc(-c4ccccn4)no3)cc2)cc1	81*	83*	·	77*	39*	83*	36*	Jurkat NFkB conf=81*

Bioassay records: PubChem BioAssay, several laboratories
